Test [1] concerns the target Cellular tumor antigen p53 (Homo sapiens) (UniProt P04637). The experiment in a line: Primary qHTS for small molecule compounds that upregulate eGFP-tagged delta133p53alpha (in N-terminal) cells. (AID 2060322).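 For activation: cells pre-induced with doxycycline then dosed without doxycycline; 0% = DMSO vehicle and 100% = reference activator.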 Note: nearly all actives have a fitted effect of over 75% in size. Note: potency is the fitted concentration of half-maximal effect. The conditions noted are these: NCI-H358 eGFP-delta133p53alpha fluorescence, 24 h; activation: stronger effect = higher value. The essentials: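 NCI-H358 cells pre-induced 24 h with 10 ng/ml doxycycline for eGFP-delta133p53alpha, plated dox-free and exposed 24 h at 37C to titrated compounds. Fixed, Hoechst-stained; gated GFP peak intensity by laser scanning cytometry, normalized to DMSO (0%) and 57.5 uM 5-azacytidine (100%).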
(In general: In qHTS, concentration-response curves come from the screen itself.)

For test [2], the target named is Aldehyde dehydrogenase, mitochondrial (Homo sapiens) (UniProt P05091). The experiment in a line: qHTS for Inhibitors of the Aldehyde Dehydrogenase Family (ALDH2) Primary screen (AID 2061308).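 Note: plate controls were vehicle for no effect and reference inhibitor for full effect; nearly all actives have a fitted effect of over 55% in size.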 The conditions noted are these: ALDH2 enzyme inhibition qHTS, 1536-well; series mostly up to 56 µM.
Test [3] has as its target Retinaldehyde dehydrogenase 3 (Homo sapiens) (UniProt P47895). The experiment in a line: qHTS for Inhibitors of the Aldehyde Dehydrogenase Family (ALDH1A3) Primary screen (AID 2061315).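 Note: plate controls were DMSO vehicle for no effect and reference inhibitor for full effect.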 Particulars: ALDH inhibition qHTS; series mostly up to 56 µM.

The values below come from PubChem BioAssay (NCATS).

Structures are written as SMILES. Results filed as inconclusive are left out. A number with no mark means an inactive call. The source made the active and inactive calls. Calls come from the whole dose curve; as a rule, active = well fitted curve in the direction sought with a large enough effect; inconclusive = small, poorly fitted or top-dose-only effect, or another doubt; inactive = no such curve, though single readings can be large; an effect the other way counts as inactive or inconclusive. Numbered stars: 1 amine (or outer) side, 2 acyl side, 3 side chain; on linkers, the order of the positions; unused ones are H or OH. Square brackets hold non-standard residues; d marks the D form. Peptide text beside a SMILES is read from it. * marks the point of attachment. ξ: configuration not given here. X9 = CCC(C)(N*)C(=O)C1CC[C@@H](C(=O)N[C@@H](Cc2ccccc2)C(=O)NCC(=O)O)N1; X8 = O=C([C@@H]1CC(O)CN1[*:1])[*:2]; aIle = CC[C@@H](C)[C@H](N)C(=O)O; Thr(3ξ) = CC(O)[C@H](N)C(=O)O; ξIva = CCC(C)(N)C(=O)O; Aib = CC(C)(N)C(=O)O

Sequence of Cellular tumor antigen p53 (Homo sapiens) (P04637 whole entry, looked up): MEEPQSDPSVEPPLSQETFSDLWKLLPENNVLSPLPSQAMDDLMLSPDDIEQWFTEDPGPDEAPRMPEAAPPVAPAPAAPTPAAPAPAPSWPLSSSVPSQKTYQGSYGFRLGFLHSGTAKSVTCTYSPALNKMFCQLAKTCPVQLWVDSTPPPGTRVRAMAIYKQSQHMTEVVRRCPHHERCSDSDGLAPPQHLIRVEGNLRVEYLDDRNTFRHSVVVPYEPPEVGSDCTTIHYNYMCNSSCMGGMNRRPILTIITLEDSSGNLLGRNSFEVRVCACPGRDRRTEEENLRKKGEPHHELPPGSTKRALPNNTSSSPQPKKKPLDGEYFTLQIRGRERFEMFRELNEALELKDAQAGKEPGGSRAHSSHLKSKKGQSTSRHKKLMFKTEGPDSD

For `C=C(C)[C@@H]1CC=C(COC(=O)NC(=O)c2ncn3c(=O)n(C)nnc23)CC1`, the activation in test [1] was 10%. Further, the Potency entry in test [2] and in test [3] was “inactive” in each case.
For the compound `O=C(O)CCCCCC[C@H]1C(=O)NC(=O)N1CC[C@@H](O)C1CCCCC1`, the activation in test [1] was -1.67%. In addition, the Potency result in test [2] and in test [3] was “inactive” each time.
Turning to `CC[C@@H](C)[C@H](NC(=O)C(C)(C)NC(=O)[C@H](CCC(N)=O)NC(=O)C(C)(CC)NC(=O)[C@H](Cc1c[nH]c2ccccc12)NC(C)=O)C(=O)N[C@H](C(=O)NC(C)(C)C(=O)N[C@@H](CC(C)C)C(=O)NC(C)(C)C(=O)N1CCC[C@H]1C(=O)N[C@@H](CCC(N)=O)C(=O)NC(C)(C)C(=O)N1CC(O)C[C@H]1C(=O)NC(C)(CC)C(=O)C1CC[C@@H](C(=O)N[C@@H](Cc2ccccc2)C(=O)NCC(=O)O)N1)C(C)O` (some centres undefined) (Ac-W[ξIva]Q[Aib][aIle][Thr(3ξ)][Aib]L[Aib]PQ[Aib][X8]-X9), in test [1], the activation is 3.57%. Besides, the activity change, negative = inhibition was -2.86% [at 11.2 µM] in test [2] and 18.1% [at 11.2 µM] in test [3].
As to `COc1cc(C(=O)OC[C@@]2(O)CO[C@@H](O[C@H]3[C@H](Oc4ccc(C(=O)O)cc4OC)O[C@H](CO)[C@@H](O)[C@@H]3O)[C@@H]2O)ccc1O`, in test [1], the activation is -13.7%. Besides, the Potency entry in test [2] and in test [3] was “inactive” each time.
Turning to `C[C@H]1[C@H](C)CC[C@]2(C(=O)O)CC[C@]3(C)C(=CCC4[C@@]5(C)C[C@@H](O)[C@H](O)C(C)(C)C5CC[C@]43C)[C@H]12` (some centres undefined), the activation in test [1] was -9.16%. Besides, the Potency entry in test [2] and in test [3] was “inactive” each time.
Take `C/C(=C\CCC(C)(C)O)CCO[C@@H]1O[C@H](CO[C@@H]2O[C@@H](C)[C@H](O)[C@@H](O)[C@H]2O)[C@@H](O)[C@H](O)[C@H]1O`: the activation in test [1] was 0%. For the same compound, the Potency result in test [2] and in test [3] was “inactive” in each case.
Regarding `COc1cc(C(=O)OC[C@H]2O[C@H](O[C@@]3(CO)O[C@@H](CO)[C@H](O)[C@H]3O)[C@H](O)[C@@H](O)[C@@H]2O)ccc1O`, in test [1], the activation is -1.53%. In addition, the Potency result in test [2] and in test [3] was “inactive” in each case.
For `C/C=C(/C=C(C)/C=C/C=C/C=C(\C)C(=O)C12OC1C(O)(CCO)NC2=O)C(=O)OC` (centres undefined), in test [1], the activation was -13.7%. Moreover, the Potency result in test [2] and in test [3] was “inactive” each time.
For the compound `CC(C)=CCC[C@](C)(O[C@@H]1O[C@H](CO[C@@H]2OC[C@H](O)[C@H](O)[C@H]2O)[C@@H](O)[C@H](O)[C@H]1O)[C@H]1CC[C@]2(C)[C@@H]1[C@H](O)C[C@@H]1[C@@]3(C)CC[C@H](O[C@@H]4O[C@H](CO)[C@@H](O)[C@H](O)[C@H]4O[C@@H]4O[C@H](CO)[C@@H](O)[C@H](O)[C@H]4O)C(C)(C)[C@@H]3CC[C@]12C`, the activation in test [1] is 9.67%. Besides, the Potency entry in test [2] and in test [3] was “inactive” in each case.
Consider `Cc1ccc(-c2ncc[nH]2)cc1NC(=O)c1ccc(OCc2ccccn2)cc1`, for which the activation in test [1] was -2.86%. The Potency entry in test [2] and in test [3] was “inactive” each time.
With `CC1OC(OC2C(OC3C(O[C@H]4CC[C@@]5(C)C(CC[C@]6(C)C5CC=C5C7CC(C)(C)CC(O)[C@]7(C)CC[C@]56C)C4(C)C)OC(C(=O)O)C(O)C3O)OCC(O)C2O)C(O)C(O)C1O` (some centres undefined), the activation in test [1] was 3.57%. Moreover, the Potency result in test [2] and in test [3] was “inactive” each time.
`CCCN1CCC(c2cccc(S(C)(=O)=O)c2)CC1`: the activation in test [1] was -11.9%. The Potency result in test [2] and in test [3] was “inactive” in each case.
On to `O=c1ccn(C2OC(CO)C(O)C2O)c(=O)[nH]1` (centres undefined), for which the activation in test [1] is 17.6%. The Potency result in test [2] and in test [3] was “inactive” in each case.
As for `CCc1ccc(Cc2ccc3c(c2)[C@]2(OC3)O[C@H](CO)[C@@H](O)[C@H](O)[C@H]2O)cc1`, the activation in test [1] was 7%. Besides, the Potency entry in test [2] and in test [3] was “inactive” throughout.
As for `C=C(C)C1=C[C@@]2(C)C(=CC1=O)CC[C@@H](O)[C@@H]2C`, the activation in test [1] was 22.1%. Moreover, the Potency entry in test [2] and in test [3] was “inactive” each time.
As to `O=C1NC2CCCCN2C12CCN(CCCN1c3ccccc3CCc3ccc(Cl)cc31)CC2` (centres undefined), the Potency in test [1] was 13.5 µM (active). Further, the Potency result in test [2] and in test [3] was “inactive” throughout.
As to `CC(=O)OC1C(O)CC(O[C@@H]2O[C@H](CO)[C@@H](O)[C@H](O)[C@H]2O)C2CCC3C(=O)OC(c4ccoc4)CC3(C)C21` (some centres undefined), the activation in test [1] was 3.05%. Moreover, the Potency entry in test [2] and in test [3] was “inactive” throughout.
For the compound `CCCCC1CCC(c2nc(-c3ccncc3)no2)CC1` (centres undefined), the activation in test [1] was -6.68%. In addition, the Potency result in test [2] and in test [3] was “inactive” throughout.
Turning to `CC(=O)O[C@H]1CC[C@@]2(CI)C(=CC[C@@H]3[C@@H]2CC[C@]2(C)[C@@H]([C@H](C)CCCC(C)C)CC[C@@H]32)C1`, in test [1], the activation was 21.7%. Besides, the results for the activity change, negative = inhibition in test [2] and in test [3] were -4.11% [at 11.2 µM] and 5.91% [at 11.2 µM], respectively.
`CC(NC(=O)CC(=O)O)C(=O)Nc1ccccc1C(N)=O` (centres undefined): in test [1], the activation was -3.05%. In addition, the Potency entry in test [2] and in test [3] was “inactive” each time.
Turning to `C/C(=C/CO)CC[C@@H]1[C@@]2(C)CCC[C@](C)(C(=O)O)C2CC[C@@]1(C)O` (some centres undefined), in test [1], the activation is 27.7%. In addition, the Potency entry in test [2] and in test [3] was “inactive” each time.
Take `O=S(=O)(NC1CCNCC1)c1cc(S(=O)(=O)c2ccccc2)ccc1C(F)(F)F`: the activation in test [1] is 5.25%. Further, the Potency result in test [2] and in test [3] was “inactive” throughout.
Regarding `CCC(C)/C=C(C)/C=C/C1=CC2=C(Cl)C(=O)C(C)(OC(C)=O)C(=O)C2=CN1C(CC(=O)O)C(=O)O` (centres undefined), in test [1], the activation is 9.82%. For the same compound, the Potency entry in test [2] and in test [3] was “inactive” throughout.
